Assay results: PubChem BioAssay (NCI)
About 83,000 compounds went through this panel and 20% of them were active in at least one assay; those are over-represented in the sample as a whole.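 Plates (96-well) were seeded with cells, treated with compound at one concentration, and incubated for 48 hours before percent growth was determined.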 Calls of active or inactive are those of the source. How the source made its calls: active means growth percent below 10; inactive means the rest.

Tests used:
Test in all cases: NCI-60 one-dose screen, 48 h (100 = growth as untreated, 0 = no growth, -100 = all killed)
Conditions in all cases: 10 µM unless noted
[1] = test system: HCT-15 colon
[2] = test system: HT29 colon
[3] = test system: SNB-75 CNS
[4] = test system: SNB-19 CNS
[5] = test system: U251 CNS
[6] = test system: PC-3 prostate
[7] = test system: SK-MEL-5 melanoma
[8] = test system: UACC-62 melanoma
[9] = test system: LOX IMVI melanoma
[10] = test system: SK-MEL-28 melanoma
[11] = test system: SK-MEL-2 melanoma
[12] = test system: EKVX NSCLC
[13] = test system: SN12C renal
[14] = test system: UO-31 renal
[15] = test system: TK-10 renal
[16] = test system: ACHN renal
[17] = test system: CAKI-1 renal
[18] = test system: A498 renal
[19] = test system: MOLT-4 leukemia
[20] = test system: CCRF-CEM leukemia

Measured: growth

COc1cc(-c2ccc(-c3ccc(C(=N)N)cc3)s2)cc(OC)c1OC
active: [2] 8.4% | [19] -2.06%
inactive: [1] 58.9% | [3] 64.8% | [4] 69.1% | [5] 26.2% | [6] 53.4% | [7] 55.3% | [8] 54.7% | [9] 27.2% | [10] 77.3% | [11] 83.9% | [12] 75.4% | [13] 71.4% | [14] 79.3% | [15] 113% | [16] 91.1% | [17] 63.4% | [18] 89.2%

COc1ccc(C2[C@@H](Cl)C(=O)N2c2cc(OC)c(OC)c(OC)c2)cc1Cl (stereo partly drawn)
inactive: [1] 11% | [3] 75.7% | [4] 32.1% | [6] 25.1% | [8] 36.3% | [9] 20.9% | [10] 69.6% | [11] 15% | [12] 35.4% | [13] 29.1% | [15] 63.9% | [16] 33.6% | [17] 26.5% | [19] 13.5%
active: [2] -3.88% | [5] 5.8% | [7] -23.8% | [18] -6% | [20] 9.36%

CCOc1ccc(/C=C/C(=O)c2cccc(OCCCOc3cccc(C(=O)/C=C/c4ccc(OCC)cc4)c3)c2)cc1
inactive: [1] 75.9% | [2] 94.2% | [3] 83.9% | [4] 92.1% | [5] 103% | [6] 75.2% | [7] 75.2% | [8] 57.9% | [9] 83.5% | [10] 87.1% | [11] 106% | [12] 76.9% | [13] 79.5% | [14] 73.4% | [15] 120% | [17] 78% | [18] 73.4% | [20] 67.9% | [19] 73.5%

O=c1cc(-c2ccccc2)nc(SCc2nc3cc(Cl)c(Cl)cc3[nH]2)[nH]1
inactive: [1] 98% | [2] 96.4% | [3] 86% | [4] 109% | [5] 99.9% | [6] 103% | [7] 105% | [8] 105% | [9] 98% | [10] 111% | [11] 91.3% | [12] 102% | [13] 105% | [14] 81.7% | [15] 104% | [17] 93.3% | [18] 93.7% | [20] 124% | [19] 95.5%

COc1ccc(CN2C(=O)OC(C)(COC(C)=O)C2=O)cc1 (stereo not drawn)
inactive: [1] 102% | [2] 107% | [3] 100% | [4] 102% | [5] 104% | [6] 101% | [7] 101% | [8] 95.6% | [9] 100% | [10] 101% | [11] 111% | [12] 107% | [13] 99.8% | [14] 95% | [15] 104% | [17] 94.8% | [18] 103% | [20] 99.5% | [19] 95.6%

CC/C(=C(/c1ccc(O)cc1)c1ccc(OCCN2CCCCC2)cc1)c1ccc(OC)cc1
inactive: [1] 20.1% | [3] 74.1% | [4] 94.7% | [6] 79.4% | [7] 88.6% | [8] 112% | [10] 60.3% | [11] 97.4% | [12] 87% | [13] 91.1% | [14] 70% | [15] 86.6% | [16] 91.3% | [17] 91.2% | [18] 83.2% | [19] 23%
active: [2] 4.3% | [5] 8.72% | [9] -40%

O=c1oc2c(cc1-c1ccccc1)c(=O)[nH]c1ccccc12
inactive: [1] 98.2% | [2] 96.6% | [3] 92.7% | [4] 97.4% | [5] 93.4% | [6] 96.3% | [7] 99.4% | [8] 95.5% | [9] 95.8% | [10] 99.7% | [11] 107% | [12] 91.4% | [13] 96.6% | [15] 99.4% | [16] 102% | [17] 97.5% | [18] 96.9% | [20] 101% | [19] 99.7%

CCOC(=O)c1c(C)nc2ccccc2c1/C=C/c1ccc(F)cc1
inactive: [1] 68.1% | [2] 75.5% | [3] 86.5% | [4] 76.9% | [5] 75.5% | [6] 67.3% | [7] 16.7% | [8] 49.7% | [9] 74.1% | [10] 101% | [11] 75.2% | [12] 60.3% | [13] 77.1% | [14] 62.8% | [15] 82.3% | [17] 67.7% | [18] 75.4% | [20] 67.8% | [19] 42.8%

CN1C(=O)/C(=C/c2ccc(C(=O)Nc3ncc(Cc4cc(Cl)ccc4Cl)s3)cc2)SC1=S
inactive: [1] 49% | [2] 64% | [3] 63.1% | [4] 87.8% | [5] 82.7% | [6] 65.8% | [7] 67% | [8] 34.2% | [9] 41.7% | [10] 77% | [11] 101% | [12] 67% | [13] 87.7% | [14] 63.4% | [15] 79.6% | [17] 30.2% | [18] 77.4% | [19] 70.8%

O=C(N/N=C/c1ccc(Cl)cc1)c1ccc(NC(=O)c2ccccn2)cc1
inactive: [1] 62.8% | [2] 71.8% | [4] 64.9% | [5] 18.3% | [6] 79.8% | [7] 39.7% | [8] 62% | [9] 54% | [10] 52.1% | [11] 78.7% | [12] 68.2% | [13] 38.2% | [15] 47.3% | [17] 41.2% | [18] 81.2% | [19] 79.5%
active: [3] -16% | [14] 0.719% | [16] -0.994%

COC(=O)c1c(C)nc(C)c2c1C(=O)C=C(NCc1ccccc1)C2=O
inactive: [1] 73.3% | [2] 92% | [3] 88.9% | [4] 93.2% | [5] 99% | [6] 75.6% | [7] 51.4% | [8] 65.8% | [9] 61.7% | [10] 108% | [11] 72.8% | [12] 71.5% | [13] 88.6% | [15] 119% | [16] 76% | [17] 81.5% | [18] 124% | [20] 89.1% | [19] 75.9%

Cc1ccc(-c2nc(SCC(=O)N3CCN(c4cc5c(cc4F)c(=O)c(C(=O)O)cn5C4CC4)CC3)nc(Cl)c2C#N)cc1
inactive: [1] 99.8% | [2] 103% | [3] 103% | [4] 94.7% | [5] 106% | [6] 99.5% | [7] 101% | [8] 94.7% | [9] 97.2% | [10] 106% | [11] 97.8% | [12] 96.1% | [13] 96.3% | [14] 82.1% | [15] 104% | [17] 94.7% | [18] 103% | [20] 106% | [19] 105%

O=c1c2ccccc2n(C[C@H]2CO2)c2ccccc12
inactive: [4] 22.3% | [6] 19.2% | [12] 16.3% | [18] 96.1%
active: [1] -16.8% | [2] 2.83% | [3] -29.4% | [5] -6.13% | [7] -80.8% | [8] -83.4% | [9] -54.3% | [10] 2.83% | [11] -64.5% | [13] 6.14% | [14] -27.5% | [15] 4.13% | [17] -9.84% | [20] 6.9% | [19] 0.563%

Cc1c2ccccc2nc2cc3c(cc12)[C@H]1CC[C@]2(C)C(=O)CC[C@H]2[C@@H]1CC3
inactive: [1] 90.3% | [2] 99.9% | [3] 66.4% | [4] 84.9% | [5] 92% | [6] 80.6% | [7] 88.8% | [8] 88.1% | [9] 97.8% | [10] 111% | [11] 103% | [12] 91.5% | [13] 95.4% | [14] 74% | [15] 111% | [17] 73.7% | [18] 104% | [20] 97.4% | [19] 80.8%

Cc1ccc2c(c1)=C/C(=C\c1cc(-c3ccccc3)[nH]c1O)C(=O)N=2
active: [2] 7.77% | [11] 3.31%
inactive: [1] 26.7% | [3] 48% | [4] 34.1% | [5] 40.1% | [6] 61.2% | [7] 47% | [8] 29.9% | [9] 35.8% | [10] 60.8% | [12] 52% | [13] 42.5% | [14] 55.4% | [15] 68.3% | [17] 42.3% | [18] 24.7% | [20] 20% | [19] 18.8%

Cn1c(=O)c2[nH]c(SC/C(=N/O)c3ccc(Br)cc3)nc2n(C)c1=O
active: [3] -27.2% | [5] 1.08% | [8] -14.2% | [14] 4.1% | [15] -30.6% | [16] -58.4% | [17] -45.3% | [18] -80%
inactive: [1] 76.4% | [2] 70% | [4] 38.6% | [6] 49.3% | [7] 33.4% | [9] 36.9% | [10] 45.6% | [11] 33.6% | [12] 43.2% | [13] 17% | [19] 94.7%
